# Test results published in PubChem BioAssay AID743446 (Broad Institute, 2014).
# Entries with a potency or affinity are not part of this list. Activity calls are given as the source filed them. The rule behind the calls is not given here.
# Test: HEK293 cell cytotoxicity, dose response, cytotoxicity control, plate reader, cherry-picked samples (AID 743446)
# Details: stronger effect = lower value; at 26 µM unless noted
row,Compound,max activity
1,O=C(c1ccc(F)cc1)N1CC(=O)N2[C@@H](CO)[C@@H](c3ccc(C#CC4CCCC4)cc3)[C@@H]2C1,32.7% [at 6 µM] (inactive)
2,O=C(Cc1ccncc1)NCC[C@H]1CC[C@H](NC(=O)C2CCCC2)[C@H](CO)O1,13.9% [at 0.1 µM] (inactive)
3,COc1ccc(C(=O)Nc2nnc(-c3ccco3)s2)cc1,-21.3% [at 3 µM] (inactive)
4,COc1ccc(-c2cc(C(=O)N3CCOCC3)no2)cc1,-14.8% (inactive)
5,O=C(O)c1ccc(-c2noc(-c3ccccc3Cl)n2)cc1,-20.2% [at 6 µM] (inactive)
6,CN(C)c1ccc(C(=O)Nc2nc3c(s2)CCCC3)cc1,-30% (inactive)
7,C[C@H]1CN([C@@H](C)CO)C(=O)c2cccc(NC(=O)NC3CCCCC3)c2O[C@@H]1CN(C)Cc1ccc(C(F)(F)F)cc1,27.3% [at 12 µM] (inactive)
8,COc1ccc(C(=O)Nc2ccc3ncccc3c2)cc1,-20.3% (inactive)
9,C[C@H](CO)N1C[C@H](C)[C@H](CN(C)Cc2ccc(C(F)(F)F)cc2)Oc2ccc(NC(=O)Nc3ccc(F)cc3)cc2C1=O,-29.9% (inactive)
10,C[C@H](CO)N1C[C@H](C)[C@H](CN(C)C(=O)Nc2ccccc2)OCCCC[C@H](C)Oc2ccc(NC(=O)Nc3ccc4c(c3)OCO4)cc2C1=O,50.9% [at 0.195 µM] (inactive)
11,COc1ccc(C(=O)CC(Sc2ccccc2N)c2ccc(OC)cc2)cc1 (stereo not given),24.8% [at 0.8 µM] (inactive)
12,O=C(NCCc1ccccc1)c1ccc2c(c1)OCO2,21.8% [at 12 µM] (inactive)
13,OC[C@H]1[C@@H](c2ccc(-c3ccc(F)cc3)cc2)[C@@H]2CN(Cc3ccccn3)CCCCN12,-12.3% (inactive)
14,N#C[C@@H]1[C@H](c2ccc(C#Cc3cccc(F)c3)cc2)[C@@H](CO)N1C(=O)C1CC1,10.4% [at 12 µM] (inactive)
15,C[C@H](CO)N1C[C@H](C)[C@H](CN(C)C(=O)Nc2ccccc2)OCCCC[C@H](C)Oc2ccc(NC(=O)CCC(F)(F)F)cc2C1=O,-24.3% [at 0.195 µM] (inactive)
16,O=C(CN1C(=O)c2ccccc2S1(=O)=O)c1ccc(F)cc1,63.1% (inactive)
17,O=C(CC1CS(=O)(=O)CC1CC(=O)Nc1ccc2c(c1)OCCO2)Nc1ccc2c(c1)OCCO2 (stereo not given),38.3% [at 0.8 µM] (inactive)
18,O=C1OCCC1Sc1nnc(-c2ccc(Cl)cc2Cl)o1 (stereo not given),7.96% [at 0.8 µM] (inactive)
19,O=C(Cc1ccccc1Cl)Nc1cccnc1,17.2% [at 0.1 µM] (inactive)
20,COc1ccccc1CNS(=O)(=O)c1ccc(N2CCCC2)cc1Br,-9.37% (inactive)
21,O=C(Nc1cccc(C(=O)O)c1)Nc1ccccc1Cl,-26.9% [at 6 µM] (inactive)
22,C=CCNC(=O)c1c(Cl)nc(C)c([N+](=O)[O-])c1C,11.7% [at 0.1 µM] (inactive)
23,CC(C)Oc1ccc(CNC(=O)CC(c2ccccc2)c2cc(Cl)ccc2O)cc1 (stereo not given),29.6% [at 0.8 µM] (inactive)
24,CN(C)c1cccc(C(=O)Nc2nc3ccccc3[nH]2)c1,39.2% [at 12 µM] (inactive)
25,O=C(Nc1ccc(NC(=O)c2ccco2)nc1)c1ccco1,-22.6% (inactive)

row,Compound,max activity
1,Cc1ccc2nc(-c3ccc(N)cc3)sc2c1,21.7% [at 3 µM] (inactive)
2,COC(=O)c1ccc2nc(-c3cccc(N)c3)cn2c1,9.42% [at 0.195 µM] (inactive)
3,O=C(O)c1cccc(-c2nc3ccccc3[nH]2)c1,-25.9% [at 0.38 µM] (inactive)
4,COc1ccc(-c2cc(C(=O)N3CCCC3)no2)cc1,30.6% [at 0.195 µM] (inactive)
5,Cc1ccc2nc(-c3ccc(NC(=O)COC(=O)c4ccco4)cc3)sc2c1,-11.7% [at 1.6 µM] (inactive)
6,O=C(Nc1nc2ccccc2[nH]1)c1ccc(Cl)cc1,71.5% [at 0.8 µM] (inactive)
7,O=C(c1cc(-c2ccc(Cl)cc2Cl)on1)N1CCOCC1,14.9% [at 0.05 µM] (inactive)
8,COc1ccc(-n2sc3ccc(F)cc3c2=O)cc1,-22.4% [at 0.05 µM] (inactive)
9,Cc1cnc(NC(=O)c2sc3ccccc3c2Cl)s1,35.5% [at 6 µM] (inactive)
10,c1ccc(-n2ncc3c(N4CCCCC4)ncnc32)cc1,-13.3% [at 3 µM] (inactive)
11,CCCC(=O)N1CCCC(c2cc(C(=O)Nc3ccccc3)no2)C1 (stereo not given),-23.2% [at 0.05 µM] (inactive)
12,Cc1oc(-c2ccc3c(c2)OCCO3)cc1C(=O)O,-18.6% (inactive)
13,COc1ccc(-c2noc(CCC(=O)N3CCN(c4ccc(Cl)cc4)CC3)n2)cc1,26.2% [at 12 µM] (inactive)
14,O=C(CN1CCOc2ccccc21)NCc1ccc(F)cc1,16.4% [at 6 µM] (inactive)
15,CC(C)c1nnc(NC(=O)c2ccc3c(c2)OCO3)s1,30.9% [at 0.38 µM] (inactive)
16,c1ccc(-c2cn3c4c(sc3n2)CCCC4)cc1,-19.5% (inactive)
17,Cc1ccc(-n2[nH]c(=O)c(-c3ccccn3)c2C)cc1,41.3% [at 12 µM] (inactive)
18,Oc1ccc(-c2csc(-c3cccnc3)n2)c(O)c1,-34.3% (inactive)
19,CC(=O)c1ccc(S(=O)(=O)N2CCC(NC(=O)Nc3cccc(F)c3)CC2)cc1,28.3% [at 3 µM] (inactive)
20,O=C(C[C@@H]1C[C@H]2c3cc(NC(=O)c4ccc5c(c4)OCO5)ccc3O[C@H]2[C@@H](CO)O1)NCc1ccc(Oc2ccccc2)cc1,-15.7% [at 0.05 µM] (inactive)
21,C[C@@H]1CN([C@H](C)CO)C(=O)CCCn2nncc2CO[C@H]1CN(C)C(=O)Nc1cccc2ccccc12,15.4% (inactive)
22,CC(=O)N1CCc2cc(S(=O)(=O)C(C)CC(=O)NCc3ccco3)ccc21 (stereo not given),-15.3% [at 6 µM] (inactive)
23,O=C(CN1C(=O)c2ccccc2S1(=O)=O)c1ccc(F)c(F)c1,11.6% (inactive)
24,COc1ccc(C(=O)Nc2nnc(SCC(=O)NCc3ccco3)s2)c(OC)c1,15% (inactive)
25,CN1CCN(c2ccc(NC(=O)N3CCc4ccccc43)cc2)CC1,17.5% [at 1.6 µM] (inactive)

row,Compound,max activity
1,C[C@H](CO)N1C[C@H](C)[C@H](CN(C)Cc2ccncc2)Oc2ncc(C#CCC3CCCCC3)cc2C1=O,18.1% [at 3 µM] (inactive)
2,Cc1ccc(S(=O)(=O)N(C)C[C@H]2Oc3cc(Br)ccc3S(=O)(=O)N([C@H](C)CO)C[C@H]2C)cc1,10.1% [at 1.6 µM] (inactive)
3,Cc1ccc(-c2cnn3c(N4CCOCC4)cc(C)nc23)cc1,35.7% [at 0.38 µM] (inactive)
4,CC(C)CCn1cnc2c(oc3nc4c(cc32)CCCC4)c1=O,-17.8% (inactive)
5,Cc1cnc(NC(=O)COc2ccccc2Cl)s1,11.6% (inactive)
6,COc1ccc(-n2ncc3c(N(C)C4CCCCC4)ncnc32)cc1,31.2% [at 0.05 µM] (inactive)
7,O=C(Nc1ccc(N2CCOCC2)c(S(=O)(=O)Nc2ccccc2Cl)c1)c1ccc(F)cc1,-18.2% [at 0.1 µM] (inactive)
8,C[C@H]1CCCCO[C@H](CN(C)C(=O)Nc2cccc3ccccc23)[C@@H](C)CN([C@@H](C)CO)C(=O)c2cc(NS(=O)(=O)c3cn(C)cn3)ccc2O1,21.9% [at 0.05 µM] (inactive)
9,O=C(NCCc1ccc(Cl)cc1)c1ccc2c(c1)OCCO2,19.7% [at 0.8 µM] (inactive)
10,O=C(CN1C(=O)c2ccccc2S1(=O)=O)c1ccccc1Cl,32.4% (inactive)
11,COc1ccc(-n2cc(C(=O)c3ccccc3O)cn2)cc1,69.9% [at 3 µM] (inactive)
12,COc1ccc(C(=O)CN2C(=O)c3ccccc3S2(=O)=O)cc1,-13.3% [at 0.05 µM] (inactive)
13,CCn1c2ccccc2c2cc(CNCc3ccc(OC)cc3OC)ccc21,-98.9% (inactive)
14,COc1ccc2oc(-c3ccccc3)cc(=O)c2c1,-14.7% [at 12 µM] (inactive)
15,Cc1ccc(-c2cc(C(=O)N(C)Cc3cnn(C)c3C)c3cc(Br)ccc3n2)cc1,-9.48% (inactive)
16,N#C[C@@H]1[C@H](c2ccc(C#Cc3ccccc3F)cc2)[C@@H](CO)N1C(=O)C1CCC1,28.6% [at 6 µM] (inactive)
17,COc1ccc(NC(=O)N(C)C[C@@H]2OCCCC[C@H](C)Oc3ccc(NC(=O)NC4CCCCC4)cc3C(=O)N([C@H](C)CO)C[C@@H]2C)cc1,7.92% [at 0.195 µM] (inactive)
18,CCCCC(=O)N(C)c1c(C)nc2ccc(C(=O)N3CCCCC3)cn12,-12.7% [at 12 µM] (inactive)
19,C[C@H](CO)N1C[C@H](C)[C@@H](CN(C)CC2CCOCC2)Oc2ncc(Br)cc2C1=O,4.11% (inactive)
20,Cc1cccc(-n2ncc3c(N4CCOCC4)ncnc32)c1,28.5% (inactive)
21,Cc1ccc2nc(-c3ccc(NC(=O)c4cccnc4)cc3)oc2c1,-17.1% [at 0.1 µM] (inactive)
22,Cc1ccc(S(=O)(=O)Nc2ccc3c(c2)C(=O)N([C@H](C)CO)C[C@@H](C)[C@H](CN(C)S(=O)(=O)c2cccs2)OCCCC[C@@H](C)O3)cc1,-17.3% [at 12 µM] (inactive)
23,N#C[C@H]1[C@@H](c2ccc(C3=CCCCC3)cc2)[C@H](CO)N1C(=O)c1ccccn1,74.4% [at 12 µM] (inactive)
24,C[C@H](CO)N1C[C@H](C)[C@@H](CN(C)C(=O)Nc2ccc3c(c2)OCO3)Oc2c(cccc2N(C)C)C1=O,-7.24% [at 0.8 µM] (inactive)
25,C[C@H](CO)N1C[C@H](C)[C@H](CN(C)C(=O)Nc2ccc(F)cc2)OCCCC[C@H](C)Oc2ccc(NC(=O)Nc3ccc(F)cc3)cc2C1=O,17% [at 1.5 µM] (inactive)
